Screening data from PubChem.
TDP1 cell noCPT: qHTS for Inhibitors of human tyrosyl-DNA phosphodiesterase 1 (TDP1): qHTS in cells in absence of CPT; DT40 Tdp1-/- hTDP1 cells, no CPT, ATP luminescence, 48 h; Potency, µM (highest dose often 46.2 µM), for inactives: top-dose activity change, negative = growth inhibition, hits mostly inhibitors; actives 15% (n = 420,000); also: nearly all actives have a fitted effect of over 55% in size
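Chicken DT40 Tdp1-/- cells complemented with human TDP1, screened without camptothecin (DMSO vehicle only), 400 cells/well. Compounds pin-transferred, cells incubated at 37 °C for at least 48 hr. Growth read as ATP-dependent luminescence (CellTiter-Glo, 30 min at RT).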
HT1080 IDH1KD tx: toxicity to HT-1080 IDH1 knockdown cells (counter line); HT-1080 IDH1 knockdown viability, ATP luminescence, 48 h; Potency, µM (titrated, usually from 46.1 µM), inactives show at the highest dose activity, negative = toxicity, actives largely listed as cytotoxic; actives 2% (n = 360,000); AID 686971;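 also: 0% = DMSO wells and -100% = cell-free medium wells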
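Knockdown cells (IDH1KD HT-1080) received compounds 2 h after plating at 750 cells/well and were kept 48 h at 37 °C in 5% FBS RPMI. A CellTiter-Glo luminescence read gave % activity for curve fitting.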
KB-3-1 tox: KB-3-1 parental cell cytotoxicity; KB-3-1 viability, CellTiter-Glo ATP luminescence, 72 h; Potency, µM (titrated, usually from 46.1 µM), usual class: cytotoxic; actives 1.4% (n = 400,000); also: nearly all actives have a fitted effect of over 60% in size
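Parental KB-3-1 viability, qHTS format: 72 h compound exposure, 37 °C; CellTiter-Glo; media-only wells and DMSO plates as controls; concentration-effect fits on corrected data.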
TDP1 cell CPT: growth inhibition of DT40 Tdp1-/-;hTDP1 cells with camptothecin (screen for TDP1 inhibitors); chicken DT40 Tdp1-/-;hTDP1 cells + 20 nM CPT, ATP luminescence, 48 h; Potency, µM (highest dose often 46.2 µM), without a hit: at the highest dose activity change, negative = growth inhibition, hits mostly inhibitors; actives 12% (n = 420,000); AID 686979; also: nearly all actives have a fitted effect of over 55% in size
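Chicken DT40 Tdp1-/- cells stably complemented with human TDP1 were seeded at 400 cells/well in medium containing 20 nM camptothecin, exposed to pin-transferred compounds, and grown at 37 °C for at least 48 hr. Viability was read as ATP luminescence.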
HT1080NT lethal: kills 2HG-producing HT-1080-NT fibrosarcoma cells; HT-1080-NT fibrosarcoma viability, CellTiter-Glo ATP luminescence, 48 h; Potency, µM (series often up to 46.1 µM), for inactives: at the top dose activity, negative = less viability, usual class: cytotoxic; actives 1.6% (n = 360,000); AID 686970;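 also: NT is the 2HG producing partner of a matched IDH1 knockdown line; 0% = DMSO-treated cells and -100% = media-only wells without cells; nearly all actives have a fitted effect of over 55% in size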
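A 48-hour cytotoxicity screen used HT-1080-NT cells plated 2 hours before compound delivery. ATP-based CellTiter-Glo luminescence measured viability, normalized to DMSO and no-cell controls.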
KB-V1 cytotox: KB-V1 MDR subline cytotoxicity | KB-V1 MDR cells viability, CellTiter-Glo, 72 h | Potency, µM (highest dose often 46.1 µM), usual class: cytotoxic | actives 3.4% (n = 400,000) | AID 1347076; also: nearly all actives have a fitted effect of over 60% in size
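Luminescent ATP read-out (CellTiter-Glo, 10 min) measures survival of drug-selected KB-V1 MDR cells after 72 h, 37 degrees C compound exposure. Medium: phenol-red-free DMEM, 10% FBS. Values from fitted concentration-response curves.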
Numbers without * were called inactive; i = inactive; ? = inconclusive; . = no result given; ! = repeats disagree; [ ] = another dose, or the depositor's remark. Hits are enriched below; roughly 19% of the tested compounds scored in any of these assays. Calls follow the shape of the dose curve; as a rule, active = well fitted curve in the direction sought with a large enough effect; inconclusive = small, poorly fitted or top-dose-only effect, or another doubt; inactive = no such curve, though single readings can be large; an effect the other way counts as inactive or inconclusive. Unless noted, % is scaled to controls: 0 for no effect and ±100 for the full control effect; potency is read from the fitted curve at half-maximal effect.

SMILES	TDP1 cell noCPT	HT1080 IDH1KD tx	KB-3-1 tox	TDP1 cell CPT	HT1080NT lethal	KB-V1 cytotox
COc1ccc(Nc2oc(/C=C/c3cccc(OC)c3)nc2C#N)cc1	?	.	i	18µM*	.	i
CC(=O)N(C)c1ccc(NC(=O)Nc2ccccc2C)cc1	-1%	-2%	i	-8%	?	i
O=C(Cc1ccc(Cl)cc1)Nc1cccc(S(=O)(=O)Nc2ccccc2F)c1	?	0%	i	-7%	0%	i
CCOc1ccc(Br)cc1S(=O)(=O)Nc1cccc(S(=O)(=O)N(C)c2ccccc2)c1	-27%	-27%	?	-21%	-9%	4.1µM*
COc1cccc(-c2csc(-c3c(N)c(C(=O)c4ccccc4)n4ccccc34)n2)c1	16µM*	.	i	?	.	i
Cc1ccc(-c2nnc(SCC(N)=O)nc2-c2ccc(C)cc2)cc1	?	0%	i	?	-14%	i
O=C(O)c1ccccc1NC(=O)c1cc(-c2ccccc2)nc2ccccc12	?	-9%	i	-5%	0%	i
COc1ccc(S(=O)(=O)N2CCC(C(=O)N[C@@H](C)C(=O)NCc3cccnc3)CC2)cc1	-6%	9%	i	-12%	13%	i
CC(C)(C)OC(=O)NCCCCCNC(=O)c1[nH]cnc1C(=O)N[C@@H](CCCCNC(=O)OC(C)(C)C)C(=O)OC(C)(C)C	16µM*	-24%	i	16µM*	?	?
CCOC(=O)[C@]12CCC=C1N(Cc1ccc3c(c1)OCO3)C(=O)[C@H](CC(=O)N1CCOCC1)C2	-3%	14%	i	-14%	13%	?
CCOC(=O)C1CCN(S(=O)(=O)c2cn(C)cn2)CC1	-1%	22%	i	-3%	19%	i
CCn1cc(CNCc2cn[nH]c2-c2cc3ccccc3o2)cn1	23µM*	-14%	i	18µM*	-7%	i
O=C(c1c[nH]c2ccccc12)C(Cl)c1ccccc1 (stereo not drawn)	21µM*	?	i	23µM*	-29%	?
CCOC(=O)c1cc(C)n(CC2CCC(C(=O)Nc3cc(OC)cc(OC)c3)CC2)c1C (stereo not drawn)	23µM*	.	.	?	.	.
COc1cc(/C=C/c2nc(-c3ccccc3O)n[nH]2)cc(OC)c1OC	15µM*	?	?	21µM*	?	?
COc1ccc(-c2cc(=O)oc3c(C)c(OC(C)C(=O)NCc4ccccn4)ccc23)cc1 (stereo not drawn)	26µM*	8%	i	?	6%	i
NC(=O)CC(NC(=O)c1ccc(Br)cc1)c1ccc(N2CCC(Cc3ccccc3)CC2)c([N+](=O)[O-])c1 (stereo not drawn)	-73%	?	?	16µM*	-23%	i
COc1ccc(NC(=O)CC(C)CC(=O)NCc2ccc(F)cc2)c(OC)c1 (stereo not drawn)	-2%	-10%	i	-15%	-5%	i
Cc1ccc(-n2ncc(C(=O)NCc3cccs3)c2C2CCN(C(=O)OC(C)(C)C)CC2)cc1	?	.	i	23µM*	.	i
COc1ccccc1CNC(=O)CCn1c(=O)c2ccccc2n(CC(=O)Nc2cc(Cl)ccc2C)c1=O	?	.	i	-28%	.	i
c1cn2c(-c3ccc(N4CCOCC4)cc3)cncc2n1	-18%	8%	i	-6%	29%	i
CC(=O)Oc1ccc2c(=O)c(-c3nc4ccccc4s3)coc2c1	-16%	-17%	i	0%	0%	i
Cc1cc2nn(-c3cccc4ccccc34)nc2cc1N	18µM*	1%	i	21µM*	5%	i
COc1ccc(C2CC(=O)c3c([nH]c(C(=O)OC4CCC(C)CC4)c3C)C2)cc1OC (stereo not drawn)	-14%	.	.	?	.	.
CCOc1ccc(/C=C/c2nc(C#N)c(N(C)C)o2)cc1	15µM*	.	.	16µM*	.	.
SMILES	TDP1 cell noCPT	HT1080 IDH1KD tx	KB-3-1 tox	TDP1 cell CPT	HT1080NT lethal	KB-V1 cytotox
COc1ccc(OC)c(NC(=O)Cn2cnc3c(cnn3-c3ccccc3)c2=O)c1	-19%	-1%	i	-11%	-6%	i
Cc1ccc(Cl)cc1NC(=O)C(=O)N1CCCCC1	-12%	-1%	i	-1%	0%	i
CC(C)c1ccc(/C=C/C(=O)Nc2ccc(CN3CCOCC3)cc2)cc1	13µM*	?	?	8.2µM*	?	16µM*
O=C(Nc1ccccc1)N1CCCC2(CCN(C(=O)c3ccco3)CC2)C1	0%	.	.	7%	.	.
C=CCC[C@H](Cc1ccc(F)cc1)C(=O)OC[C@@H](Cc1c[nH]c2ccccc12)NC(=O)[C@H](CC=C)CC(=O)N(CCO)Cc1ccccc1	?	?	?	18µM*	?	?
COc1cccc(NC(=O)C2CC2(c2cccc(OC)c2)c2cccc(OC)c2)c1 (stereo not drawn)	?	-18%	i	?	-17%	i
CN(C)c1ncc2nc(-c3ccc(Cl)cc3)c(=O)n(CCC#N)c2n1	-2%	.	.	2%	.	.
CCOc1cc(Cn2c(-c3ccc(O)c(OCC)c3)nc3ccccc32)ccc1O	?	.	i	?	.	i
COc1cccc(F)c1C(C[N+](=O)[O-])c1c(N)n(C)c(=O)n(C)c1=O (stereo not drawn)	2.3µM*	5.8µM*	?	4.6µM*	10µM*	?
COc1ccc(/C=N\NC(=O)c2ccccc2F)cc1COc1ccc(F)cc1F	2.6µM*	2.3µM*	5.2µM*	2.6µM*	2.3µM*	?
